Laboratory results: PubChem BioAssay AID1476 (National Center for Advancing Translational Sciences (NCATS), 2009)
In all, about 200,000 compounds went through this assay and about 4,500 (2.2%) were called active. Not shown: some 12% with an inconclusive outcome. The call rests on the fitted dose curve; in most records, active means well fitted inhibition curve with a large enough effect; inconclusive means small, poorly fitted or top-dose-only effect, or effect the other way; inactive means flat fitted curve, though single readings scatter. The entries come from a sample that favours actives as a whole.

Biological target: Cruzipain (Trypanosoma cruzi) (UniProt P25779)
Test: qHTS Assay for Promiscuous and Specific Inhibitors of Cruzain (without detergent); further: nearly all actives have a fitted effect of over 40% in size;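 on max response, negative = inhibition: plate controls were enzyme without inhibitor for no effect and buffer without enzyme for full effect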
Conditions: purified cruzain, Z-FR-AMC fluorescence, no detergent
Method in brief: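 Detergent-free condition (0.00005% Triton X-100) in acetate buffer pH 5.5 with DTT. 1.5 nM enzyme and compound were pre-mixed 15 min, then 2 uM Z-FR-AMC substrate added; reaction progress from fluorescence change between first and third reads (60 s).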
Potency means the concentration at half of the fitted maximal effect.

Sequence of Cruzipain (Trypanosoma cruzi) (P25779 123-467 limits assumed): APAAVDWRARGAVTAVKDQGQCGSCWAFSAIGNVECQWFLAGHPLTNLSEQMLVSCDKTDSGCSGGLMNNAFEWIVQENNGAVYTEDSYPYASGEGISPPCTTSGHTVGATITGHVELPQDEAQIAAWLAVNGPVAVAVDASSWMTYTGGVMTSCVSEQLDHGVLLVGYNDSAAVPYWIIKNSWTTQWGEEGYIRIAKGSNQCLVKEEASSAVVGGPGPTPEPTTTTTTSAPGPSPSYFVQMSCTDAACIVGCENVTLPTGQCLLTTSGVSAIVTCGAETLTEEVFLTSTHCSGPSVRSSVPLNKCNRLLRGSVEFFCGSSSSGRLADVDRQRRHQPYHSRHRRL

Structure (SMILES) | max response, negative = inhibition | Potency
c1ccc(COc2nsnc2N2CCOCC2)cc1 | -3.44% (inactive) | –
CCCc1ccc(OCc2ccc(C(=O)N/N=C/c3cccc([N+](=O)[O-])c3)o2)c(OC)c1 | – | 6.31 µM (active)
O=C(O)COc1c(Cl)cc(Cl)c2cccnc12 | -2.23% (inactive) | –
Cc1ccccc1OCc1nc2c3cnn(-c4ccccc4F)c3ncn2n1 | -7.52% (inactive) | –
CCCCOc1ccc(CNC(=O)c2ccc3c(c2)N(C)C(=O)C2CCCCN32)cc1 (stereo not drawn) | 13.9% (inactive) | –
COc1cc2c(cc1OC)C(C(C)C)=NC(C)(C)C2 | – | 20 µM (active)
COc1cc2c(cc1O)C(SC)=NC(C)(C)C2 | -12.8% (inactive) | –
Cc1ccc(-c2csc(NC(=O)Cc3cccs3)n2)cc1C | -12.6% (inactive) | –
Cc1ccc2cccc(NC(=O)c3ccc(OC(C)C)cc3)c2n1 | -1.78% (inactive) | –
COc1ccc(CNC(=O)c2cc3c(=O)[nH]c4ccc(C)cc4c3s2)c(OC)c1 | 8.63% (inactive) | –
Cc1[nH]c2ccccc2c1/C=N\NC(=O)Cn1nnc(-c2ccccc2)n1 | – | 7.94 µM (active)
CCOc1ccc(NC(=O)c2ncoc2-c2ccco2)cc1 | -16.9% (inactive) | –
CCN(CC)S(=O)(=O)c1ccc2c(c1)nc(CN(C)C(=O)Nc1ccc(Cl)cc1)n2C | 2.49% (inactive) | –
Cc1ccc(C2=NN(C(=O)CSc3nc(N)cc(N)n3)C(c3ccco3)C2)cc1 (stereo not drawn) | 4.32% (inactive) | –
Cc1ccc(-c2noc(-c3nnn(-c4cccc(C(F)(F)F)c4)c3N)n2)cc1 | 1.55% (inactive) | –
Cc1nc2ccccc2cc1C(=O)N/N=C/c1ccc([N+](=O)[O-])cc1 | -1.64% (inactive) | –
COc1ccc(C(=O)Nc2nc(-c3ccc(S(=O)(=O)N4CCOCC4)cc3)cs2)cc1 | -19.9% (inactive) | –
O=C(COC(=O)CCc1c[nH]c(=O)[nH]1)Nc1ccccc1Cl | -19.9% (inactive) | –
CCC(CC)C(=O)N1CC(=O)Nc2ccc(Br)cc2C1c1ccccc1 (stereo not drawn) | -0.646% (inactive) | –
O=C(C(=O)N1CCc2ccccc2C1)N1CCc2ccccc2C1 | -0.495% (inactive) | –
Cc1cccc(N=C2NN=C(c3c[nH]c4ccccc34)CS2)c1 | – | 7.94 µM (active)
CC(=O)c1ccc(NC(=O)C2CCN(S(=O)(=O)c3c(C)noc3/C=C/c3ccc(C)cc3)CC2)cc1 | 9.83% (inactive) | –

Structure (SMILES) | max response, negative = inhibition | Potency
O=C1CSC2(C(=O)N(Cc3ccccc3)c3ccccc32)N1c1cccc(F)c1 (stereo not drawn) | 2.62% (inactive) | –
Cc1cc(C)cc(NC(=O)CSc2nc(=O)n(CCN3CCOCC3)c3c2CCC3)c1 | -7.74% (inactive) | –
COc1ccc(CN2C(=O)CC(Cc3ccc(C)cc3)C2=O)cc1OC (stereo not drawn) | -8.47% (inactive) | –
Cc1ccc(-c2csc(-c3c[nH]c4ccccc34)n2)cc1 | 1.08% (inactive) | –
Cc1c(Cl)cccc1-c1ccc(CNCCCSc2nnnn2C)o1 | -7.09% (inactive) | –
CCc1ccc(-n2nnc(-c3nc(-c4ccccc4)no3)c2C)cc1 | 11.5% (inactive) | –
Cc1ccc(NC(=S)N/N=C2/CCCc3c(C)cc(C)cc32)cc1 | – | 31.6 µM (active)
O=C(Cn1nnc(-c2ccccc2)n1)NCc1ccccc1 | 3.66% (inactive) | –
CCSc1nnc(NC(=O)c2cc(=O)c3cc(C)c(C)cc3o2)s1 | -5.87% (inactive) | –
c1ccc(Nc2nc(-c3ccncc3)cs2)nc1 | 2.93% (inactive) | –
Cc1noc(/C=C/c2ccco2)c1S(=O)(=O)N1CCC(C(=O)Nc2ccc(Cl)cn2)CC1 | – | 6.31 µM (active)
CCN(CC)S(=O)(=O)c1ccc2c(c1)N(CC(=O)NCc1ccccc1)C(=O)CS2 | 1.54% (inactive) | –
COc1ccc2c(c1)c(N1CCCC1=O)c(C(=O)Nc1ccccc1C(F)(F)F)n2C | -10% (inactive) | –
COc1cc(/C=N/NC(=O)c2ccccc2)ccc1OS(=O)(=O)c1ccccc1 | -10.2% (inactive) | –
COc1ccc(/C=N/NC(=O)c2ccccc2)cc1OS(=O)(=O)c1ccccc1 | -2.21% (inactive) | –
N#C/C(=C1\CCCN1)c1nc(-c2ccccc2)cs1 | -17.6% (inactive) | –
c1ccc2[nH]c(-c3nc4ccccc4[nH]3)nc2c1 | 9% (inactive) | –
Cc1ccc(N2C(=O)C3N=NN(CC(=O)N4N=C(c5cccc6ccccc56)CC4c4ccccc4)C3C2=O)cc1 (stereo not drawn) | – | 7.94 µM (active)
Cc1ccccc1NC(=O)CCOc1ccccc1 | -3.79% (inactive) | –
COc1ccc(Cc2nnc(NS(=O)(=O)Cc3ccccc3)s2)cc1 | -1.39% (inactive) | –
CC(=O)N1c2ccccc2CC1C(=O)N1CCN(c2ccc(F)cc2)CC1 (stereo not drawn) | 13.9% (inactive) | –
CCCN1CCN(CCCNC(=O)c2cnn(-c3ccc(C)cc3)c2-n2cccc2)CC1 | 7.09% (inactive) | –

Structure (SMILES) | max response, negative = inhibition | Potency
CCc1nnc(NC(=O)CSc2nnc(Cc3ccccc3)n2-c2ccc(OC)cc2)s1 | -3.04% (inactive) | –
Cc1cc(C(=O)N/N=C/c2ccc(O)c([N+](=O)[O-])c2)c(C)n1-c1ccc(F)cc1 | – | 10 µM (active)
COCCn1c(C)cc(C2=NNC(=Nc3ccc(F)cc3)SC2)c1C | -3.73% (inactive) | –
CCN(CC(=O)Nc1ccc2c(c1)OCCO2)Cc1cc(=O)oc2cc(C)c(C)cc12 | -1.71% (inactive) | –
Cc1cc(C)c(NC(=O)CSc2nc3nccnc3c(=O)n2CCc2c[nH]c3ccccc23)c(C)c1 | 9.02% (inactive) | –
O=S(=O)(O)c1ccc(O)c2ncccc12.O=S(=O)(O)c1ccc(O)c2ncccc12.[Zn] | – | 3.16 µM (active)
Cn1nnc2c(N3CCN(c4ccccc4)CC3)ncnc21 | -1.23% (inactive) | –
CCCCOc1ccc(C(=O)N2CC(=O)Nc3ccc(Br)cc3C2c2ccc(F)cc2)cc1 (stereo not drawn) | – | 25.1 µM (active)
COC(=O)c1ccc(NC(=O)CSc2n[nH]c(-c3ccccc3)n2)cc1 | -7.41% (inactive) | –
N#Cc1ccc(-c2cccs2)nc1SCc1ccc(Br)cc1 | -6.69% (inactive) | –
COc1ccc(C(=O)N2CCC(c3nc4ccccc4o3)CC2)cc1 | 14.3% (inactive) | –
O=C(COc1ccc2c(C(F)(F)F)cc(=O)oc2c1)Nc1ccc2c(c1)OCCO2 | – | 7.94 µM (active)
CCOC(=O)c1ccc2c(c1)N(Cc1cccc(OC)c1)C(=O)c1ccccc1S2(=O)=O | -13.7% (inactive) | –
Cc1ccc(OCCSc2nc(C)c(Cc3ccccc3)c(=O)[nH]2)cc1 | -1.11% (inactive) | –
COc1ccc(CC(=O)N2CC(=O)Nc3ccc(Br)cc3C2c2ccc(F)cc2)cc1OC (stereo not drawn) | 18.8% (inactive) | –
CCc1ccc(NC(=O)CCCc2nnc3n(CCCOC)c(=O)c4sccc4n23)cc1 | 1.39% (inactive) | –
COc1ccc(NC(=O)Cn2c(=O)n(Cc3ccc(C(=O)NCc4ccccc4Cl)cc3)c(=O)c3ccccc32)cc1 | – | 10 µM (active)
NS(=O)(=O)c1ccc(NC(=O)COC(=O)c2c3c(nc4ccccc24)/C(=C\c2ccc4c(c2)OCO4)CCC3)cc1 | – | 20 µM (active)
Cc1cccc(-n2ncc(C(=O)N3CCN(c4ccc(Cl)cc4)CC3)c2C2CCN(C(=O)OC(C)(C)C)CC2)c1 | -21.4% (inactive) | –
COc1ccc(-c2csc(NC(=O)CCCc3cccs3)n2)cc1 | – | 10 µM (active)
CSc1nc(Nc2ccc(F)cc2)cc(-c2ccccc2)n1 | -2.64% (inactive) | –
CC(=O)N1CCCc2cc(S(=O)(=O)N3CCC(C(=O)NC4CCCCC4)CC3)ccc21 | 8.72% (inactive) | –

Structure (SMILES) | max response, negative = inhibition | Potency
Cc1cccc(COc2ccccc2/C=N/Nc2ccc([N+](=O)[O-])cc2)c1 | – | 25.1 µM (active)
O=C(c1ccc(Br)cc1)N(Cc1cccs1)c1ccc(F)cc1 | 11.6% (inactive) | –
O=C1CC(NNc2ccccc2)C(=O)N1c1cccc(Cl)c1 (stereo not drawn) | -28.1% (inactive) | –
Cc1cccc(NC(=O)C2CCN(S(=O)(=O)c3c(C)noc3/C=C/c3ccco3)CC2)c1 | 2.41% (inactive) | –
CCCNC(=O)c1ccc(Cn2c(SCC(N)=O)nc3ccccc3c2=O)cc1 | -1.8% (inactive) | –
O=C(Nc1sc2c(c1-c1nc3ccccc3[nH]1)CCCC2)C1CC1 | – | 25.1 µM (active)
Cc1cccc2c1-c1sc(C(=O)Nc3ccc(F)cc3F)cc1CO2 | -26.4% (inactive) | –
c1cnc(Nc2nc(-c3ccc4ccccc4c3)cs2)nc1 | – | 3.98 µM (active)
Cc1nc(SCC(=O)Nc2ccc(C(=O)O)cc2)n[nH]1 | 6.79% (inactive) | –
CCCN(CCC)C(=O)C1CCCN(c2ncnc3c2nc2n3CCCCC2)C1 (stereo not drawn) | 9.35% (inactive) | –
COc1cc(/C=N\NC(=O)CNC(=O)c2cccc([N+](=O)[O-])c2)ccc1O | 6.36% (inactive) | –
Cc1ccc(CNC(=O)CSC2=Nc3ccccc3C3=NC(C)C(=O)N23)cc1 (stereo not drawn) | -15.8% (inactive) | –
COc1ccc(NC(=O)CCCc2nnc3n(CCC(C)C)c(=O)c4sccc4n23)c(OC)c1 | -6.21% (inactive) | –
COCC(=O)Nc1nnc(COc2ccccc2)s1 | 2.8% (inactive) | –
COc1ccccc1NC(=O)c1oc2ccccc2c1NC(=O)COc1ccccc1OC | -7.97% (inactive) | –
CCCc1cc(-c2nc(-c3ccc(C)cc3)cs2)ccn1 | 13.4% (inactive) | –
Cc1cc([N+](=O)[O-])ccc1NCc1cccc([N+](=O)[O-])c1 | 2.12% (inactive) | –
CCCCNC(=S)N/N=C1\CCCCc2ccccc21 | -19.4% (inactive) | –
CCOC(=O)C1CCN(c2ncnc3c2c(-c2ccccc2)cn3-c2cccc(C)c2)CC1 | 9.85% (inactive) | –
COc1cccc(OCCn2c(-c3ccc(Br)cc3)nc3ccccc3c2=O)c1 | -14.8% (inactive) | –
Cc1ccc(C)c(Cn2c(C)c(CNCc3ccc(F)cc3)c(C(=O)O)c2C)c1 | 16.1% (inactive) | –
Cc1ccc(OCC(=O)N/N=C\c2ccco2)c(C)c1 | 4.92% (inactive) | –
